Assay outcomes deposited in PubChem by National Center for Advancing Translational Sciences (NCATS).
KB-3-1 tox: kills parental KB-3-1 adenocarcinoma cells | KB-3-1 viability, CellTiter-Glo ATP luminescence, 72 h | Potency, µM (doses to about 46.1 µM), usual class: cytotoxic | 1.4% of 400,000 active | AID 1347075; note: % is set by controls: 0 for no effect and ±100 for the full control effect; nearly all actives have a fitted effect of over 60% in size
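Viability of parental KB-3-1 cells, measured by CellTiter-Glo luminescence, followed a 72 h incubation at 37 °C with pinned compounds in phenol-red-free DMEM containing 10% FBS.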
HT1080 IDH1KD tx: kills HT-1080 cells with IDH1 knockdown; HT-1080 IDH1 knockdown viability, ATP luminescence, 48 h; Potency, µM (doses to about 46.1 µM), for the others: at the highest dose activity, negative = toxicity, hits mostly cytotoxic; 2% of 360,000 active;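 note: 0% = DMSO wells and -100% = cell-free medium wells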
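Viability of IDH1-knockdown HT-1080 fibrosarcoma cells was assessed by CellTiter-Glo after 48 h at 37 °C with titrated compound; concentration-effect curves were classified by fit quality and response size.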
KB-V1 cytotox: KB-V1 MDR subline cytotoxicity | 3.4% of 400,000 active | KB-V1 MDR cells viability, CellTiter-Glo, 72 h | Potency, µM (titrated, usually from 46.1 µM), most hits filed as cytotoxic | AID 1347076; note: % is set by controls: 0 for no effect and ±100 for the full control effect; nearly all actives have a fitted effect of over 60% in size
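Following 72 h at 37 degrees C with compound, KB-V1 cell viability was read by CellTiter-Glo luminescence, medium being phenol-red-free DMEM plus 10% FBS; concentration-response parameters came from normalized, curve-fitted qHTS data.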
MCF10A rerep: induces DNA re-replication in MCF 10a normal breast cells. MCF 10A DNA re-replication, Hoechst nuclear intensity, 48 h. Potency, µM (doses to about 46.1 µM), for inactives: top-dose activity, positive = re-replication, most hits filed as activators. 2.9% of 350,000 active. AID 624296; note: % of control where 0% means no effect; nearly all actives have a fitted effect of over 50% in size
SW480 rerep: inducers of DNA re-replication in SW480 colon cancer cells | AID 624297 | 1.8% of 340,000 active | Potency, µM (doses to about 46.1 µM), for the others: at the top dose re-replication activation, most hits filed as activators | SW480 DNA re-replication, Hoechst DNA content imaging, 48 h; note: % of control where 0% means no effect; nearly all actives have a fitted effect of over 55% in size
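Image-based read-out: total Hoechst fluorescence of nuclei (405 nm excitation, 500-530 nm emission), with hits raising the fraction of high-intensity nuclei. SW480 colon cells incubated 48 hr with compounds at 37 C.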
HT1080-NT tox: kills 2HG-producing HT-1080-NT fibrosarcoma cells; HT-1080-NT fibrosarcoma viability, CellTiter-Glo ATP luminescence, 48 h; Potency, µM (series often up to 46.1 µM), without a hit: top-dose activity, negative = less viability, hits mostly cytotoxic; 1.6% of 360,000 active; AID 686970;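 note: NT is the 2HG producing partner of a matched IDH1 knockdown line; 0% = DMSO-treated cells and -100% = media-only wells without cells; nearly all actives have a fitted effect of over 55% in size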
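Toxicity toward the 2HG-producing NT line was scored as %Activity, normalised to DMSO and no-cell wells, from CellTiter-Glo luminescence after 48 hours' treatment.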
* hit, by the source's call; i = inactive; ? = inconclusive; . = no result given. Most compounds without a hit are left out; they make up all but 8% or so of the library. Calls come from the whole dose curve; as a rule, active = well fitted curve in the direction sought with a large enough effect; inconclusive = small, poorly fitted or top-dose-only effect, or another doubt; inactive = no such curve, though single readings can be large; an effect the other way counts as inactive or inconclusive. Potency is the fitted concentration of half-maximal effect.

SMILES	KB-3-1 tox	HT1080 IDH1KD tx	KB-V1 cytotox	MCF10A rerep	SW480 rerep	HT1080-NT tox
Cc1ccc(Cl)cc1N1CCN(C(=O)C2CCCN(S(=O)(=O)c3ccc(Br)s3)C2)CC1 (centres undefined)	?	.	i	.	.	.
COc1cccc(NC(=O)CN(C)C(=O)c2ccc(NC3CC3)c([N+](=O)[O-])c2)c1	i	-6%	7.3µM*	4%	0%	-3%
O=C(C[C@@H]1C/C=C/CC[C@H](Cc2ccc(F)cc2)C(=O)OC[C@@H](Cc2ccccc2)NC1=O)N[C@H](CO)Cc1ccccc1	?	?	i	7.3µM*	?	?
COc1ccc2nc(NC(=O)Nc3ccccc3OC)sc2c1	5.2µM*	?	4.6µM*	?	2.9µM*	?
CCOC(=O)c1scc(-c2ccc(C)cc2)c1S(=O)(=O)N1CCN(c2ccccc2)CC1	i	.	i	.	.	.
Cc1cc(C)n(-c2ccc(C(=O)N3CCc4ccccc43)cc2)n1	?	-10%	?	6%	3%	-12%
Cc1c(C(=O)NCC(c2ccc(Cl)cc2)N2CCOCC2)oc2ccccc12 (centres undefined)	i	.	i	.	.	.
CCOc1ccccc1-c1noc(CSc2nnc(-c3ccncc3)n2-c2ccc(F)cc2)n1	i	.	i	.	.	.
CCN(CC)S(=O)(=O)c1cccc(NC(=O)c2cc(-c3cccs3)nn2-c2ccccc2)c1	i	0%	3.7µM*	-48%	8.2µM*	12%
O=[N+]([O-])c1ccc(N2CCN(c3ccccc3F)CC2)c(S(=O)(=O)N2CCOCC2)c1	i	0%	7.3µM*	-2%	-6%	-7%
CCN(CC)c1ccc(/C=N/NC(=O)c2cnccn2)cc1	?	3.7µM*	i	2.3µM*	?	5.2µM*
Cc1nn(CC(=O)NC2CC2)c(=O)c2cc3cc(F)ccc3n12	i	.	?	.	.	.
COc1cc(OC)cc(C(=O)NC(=S)N2CCCCCC2)c1	i	1%	18µM*	-4%	-4%	-20%
COc1cccc(C2=NOC(C(=O)NCc3cccnc3)C2)c1 (centres undefined)	i	-3%	i	15%	8%	-4%
CC(=O)Nc1ccc(N=c2cc([N+](=O)[O-])cc(Cl)n2O)cc1	?	?	?	?	23µM*	-2%
CCOC(=O)c1c(NC(=O)CC2SC(=NC)N(C)C2=O)sc(C)c1C (centres undefined)	i	2%	10µM*	?	-9%	-3%
Cc1nnc(-c2ccccc2)c(=O)n1/N=C/c1c(O)ccc2ccccc12	?	?	2.9µM*	16%	6.5µM*	?
COc1ccc(-c2cc(C(F)(F)F)nc(SCC(=O)NC(C)c3ccccc3)n2)cc1 (centres undefined)	i	.	i	.	.	.
Cc1ccnc(NC(=S)N2CCN(c3ccc(C(F)(F)F)cc3)CC2)c1	i	.	i	.	.	.
COC(=O)N/N=C/c1cc(C)n(-c2cccc3ccccc23)c1C	?	1%	21µM*	?	-174%	-4%
CCc1nnc(NC(=O)CSCc2cc(=O)c3ccc(C)cc3[nH]2)s1	i	.	?	.	.	.
O=C(Nc1nccs1)c1cc(-c2ccncc2)nc2ccccc12	i	-18%	?	-11%	0%	2%
CCOCN(C(=O)CSc1nc2ccccc2[nH]1)c1c(C)cccc1CC	i	.	i	.	.	.
Cc1ccc(NC(=O)/C=C/c2cccc(C(F)(F)F)c2)cc1	i	0%	?	-2%	-2%	-15%
Cc1ccc(NC(=O)/C=C/c2ccc(S(=O)(=O)N3CCOCC3)cc2)cc1S(=O)(=O)N(C)C	?	26µM*	i	13%	?	?
Cc1nc(C(C)N(C)Cc2nc(-c3ccc4c(c3)OCO4)no2)c(C)s1 (centres undefined)	i	-6%	i	?	3.7µM*	-2%
